Assay outcomes (PubChem)
In the library only some 19% were active in any assay of this set; here they are far more common.
IL1B secr inh: blocks inflammasome-driven IL-1 beta release | THP-1 LPS/ATP IL-1B secretion, AlphaLISA, 16 h; active compounds read low | activity change, % at 57.5 µM | hit rate 4.7% among 360,000; in the data active means activity change below about -50%; inconclusive means mostly about -30% to -49%; further: on the % scale 0 is the no-effect control and ±100 the full control effect
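Secreted IL-1B measured by AlphaLISA bead assay after 16 h compound exposure of THP-1 cells; compounds (final up to 57.5 uM) added 1 h before LPS (250 ng/mL) and ATP (1.25 mM) stimulation; lower signal means less secretion.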
MCF10A rereplic: inducers of DNA re-replication in MCF 10A breast cells; AID 624296; MCF 10A DNA re-replication, Hoechst nuclear intensity, 48 h; hit rate 2.9% among 350,000; Potency, µM (highest dose often 46.1 µM), inactives show at the top dose activity, positive = re-replication, usual class: activators; further: potency means the concentration at half of the fitted maximal effect; % of control where 0% means no effect; nearly all actives have a fitted effect of over 50% in size
SW480 rereplic: induces DNA re-replication in SW480 colon adenocarcinoma cells; AID 624297; Potency, µM (top dose mostly 46.1 µM), inactives show at the highest dose re-replication activation, hits mostly activators; hit rate 1.8% among 340,000; SW480 DNA re-replication, Hoechst DNA content imaging, 48 h; further: potency means the concentration at half of the fitted maximal effect; % of control where 0% means no effect; nearly all actives have a fitted effect of over 55% in size
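Image-based read-out: total Hoechst fluorescence of nuclei (405 nm excitation, 500-530 nm emission), with hits raising the fraction of high-intensity nuclei. SW480 colon cells incubated 48 hr with compounds at 37 C.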
Chronic BCR inh: chronic active BCR signaling inhibition; hit rate 0.05% among 340,000; Potency, µM (titrated, usually from 46.1 µM), for inactives: at the highest dose activity change, negative = inhibition, most hits filed as inhibitors; AID 493014; ABC-DLBCL IkBa-CBG/CBR reporter, luminescence ratio, 4 h; active means well fitted inhibition curve with a large enough effect in the signal ratio, with a control signal flat, not every such curve was filed as active; inconclusive means small, poorly fitted or top-dose-only effect, or effect the other way, or a change in a side signal; the % refers to the signal ratio;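 further: potency means the concentration at half of the fitted maximal effect; plate controls were basal doxycycline-induced cells for no effect and cells given 10 µM MG132 for full effect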
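Concentration-response series (up to 46 uM) were applied to TMD8 dual-reporter cells for 4 h at 37C with doxycycline. Green/red ratio, after filter-overlap correction, defined %Activity; red signal alone was normalised to basal cells and zero luminescence.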
TDP1 cell CPT: growth inhibition of DT40 Tdp1-/-;hTDP1 cells with camptothecin (screen for TDP1 inhibitors); chicken DT40 Tdp1-/-;hTDP1 cells + 20 nM CPT, ATP luminescence, 48 h; hit rate 12% among 420,000; Potency, µM (series often up to 46.2 µM), for inactives: at the highest dose activity change, negative = growth inhibition, hits mostly inhibitors; AID 686979; further: potency means the concentration at half of the fitted maximal effect; on the % scale 0 is the no-effect control and ±100 the full control effect; nearly all actives have a fitted effect of over 55% in size
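Chicken DT40 Tdp1-/- cells complemented with human TDP1, 400 cells/well, exposed to compounds plus 20 nM camptothecin for at least 48 h at 37 C; viability read as ATP content by CellTiter-Glo luminescence.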
DT40 TDP1 no CPT: qHTS for Inhibitors of human tyrosyl-DNA phosphodiesterase 1 (TDP1): qHTS in cells in absence of CPT | hit rate 15% among 420,000 | Potency, µM (doses to about 46.2 µM), for inactives: at the highest dose activity change, negative = growth inhibition, usual class: inhibitors | DT40 Tdp1-/- hTDP1 cells, no CPT, ATP luminescence, 48 h; further: potency means the concentration at half of the fitted maximal effect; on the % scale 0 is the no-effect control and ±100 the full control effect; nearly all actives have a fitted effect of over 55% in size
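No-CPT arm: Tdp1-/-;hTDP1 DT40 cells (400/well) plus compounds, incubated ≥48 hr at 37 °C. Readout CellTiter-Glo luminescence.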
Starred values were filed as active, the others as inactive; ? = inconclusive; . = no result shown; [ ] = remark or other dose. Unless noted, the call rests on the fitted dose curve; in most records, active means well fitted curve in the direction sought with a large enough effect; inconclusive means small, poorly fitted or top-dose-only effect, or another doubt; inactive means no such curve, though single readings can be large; an effect the other way counts as inactive or inconclusive.

SMILES | IL1B secr inh | MCF10A rereplic | SW480 rereplic | Chronic BCR inh | TDP1 cell CPT | DT40 TDP1 no CPT
O=C(N/N=C/c1ccc(Cl)cc1)c1n[nH]c2c1CCCC2 | 48.1 | ? | ? | ? | 0.581µM* | 0.92µM*
CCCCCCOC(=O)C[N+](C)(C)CCOC1CC2CCC1(C)C2(C)C (configuration not stated) | -1.6 | ? | -5.0% | ? | ? | ?
Cc1ccc2nc(COc3ccccc3NC(=O)COc3ccccc3Cl)cc(=O)n2c1 | . | . | . | . | -5.2% | -15.5%
CCOC(=O)N1CCN(c2ccc(S(=O)(=O)N3CCC(C)CC3)cc2[N+](=O)[O-])CC1 | 20.0 | 10.3% | -1.7% | 2.1% | 20.6µM* | 13µM*
Cc1ccc(CNC(=O)c2nnc(Cc3cccc(F)c3)o2)cc1 | . | . | . | . | -20.4% | -21.8%
N#Cc1ccc(-c2ccc(OCC(=O)Nc3cccnc3)cc2)cc1 | -52.1* | 10.8% | -2.0% | -0.7% | ? | ?
CC(=O)Nc1cc(-c2cccc(CO)c2)cn2c(-c3ccc(C(C)=O)cc3)cnc12 | -28.7 | . | . | . | ? | 20.6µM*
CCN(CC)S(=O)(=O)c1ccc(C(=O)Nc2nnc(COC)o2)cc1 | 0.0 | -11.6% | -16.9% | 1.4% | 2.1% | 7.5%
O=C(O)c1ccc2c(=O)n3c(nc2c1)/C(=C/c1cccc(Cl)c1Cl)CCCC3 | 23.9 | 0.3% | -2.7% | ? | -2.3% | -5.7%
N#Cc1ccsc1NC(=O)CN1CCN(c2ccccc2)CC1 | 33.9 | ? | 1.8% | ? | 9.8% | -28.8%
CCOC(=O)c1c(NC(=O)CN2C(=O)NC3(CCCCCC3)C2=O)sc(C)c1-c1ccc(C)cc1 | -9.5 | ? | -1.1% | 4.0% | 23.1µM* | 16.4µM*
Cc1c(O)ccc2c(CN(C)Cc3ccccc3)cc(=O)oc12 | -6.6 | -36.0% | 18.4µM* | -9.2% | ? | 18.4µM*
CCCCCN=C(N)N/N=C/c1c[nH]c2ccc(OC)cc12 | 0.0 | ? | ? | . | 2.91µM* | 2.59µM*
C=CCn1c(SCC(=O)c2c(N)n(CCC)c(=O)n(C)c2=O)nnc1-c1ccncc1 | 24.0 | -10.8% | -6.6% | -2.3% | 6.0% | -12.3%
N=C(N)SCc1nc2ccccc2c(=O)n1-c1ccccc1Cl | ? | ? | -4.3% | -5.2% | 25.9µM* | 20.6µM*
COc1ccc([N+](=O)[O-])cc1NC(=O)CCSCCc1ccccn1 | 48.3 | -0.6% | -1.1% | -16.6% | ? | ?
CCc1ccc(C2=CSC3=NCCN23)cc1 | -8.1 | 4.0% | -29.4% | -1.0% | -3.5% | ?
CCN(CC)c1ccc(-c2sc(Nc3ccccc3)n[n+]2-c2ccc(F)cc2)cc1 | -1.2 | 12.4% | -7.6% | ? | ? | 25.9µM*
CCOc1ccc(CN2CCN(Cc3cccc4c3OCO4)CC2CCO)cc1 (configuration not stated) | -4.0 | 7.2% | -4.5% | 6.9% | ? | ?
COc1ccccc1N1CCN(c2nc(CNC(=O)c3sc(C)nc3C)nc3ccccc23)CC1 | . | . | . | . | 6.51µM* | 5.17µM*
CN(C)S(=O)(=O)c1ccc(NC(=O)C2CC(=O)N(Cc3ccccc3)C2)cc1 (configuration not stated) | 5.8 | 11.1% | ? | 0.3% | 7.0% | -7.6%
COc1ccc(N(CC2CO2)S(=O)(=O)c2ccc(C)cc2)cc1 (configuration not stated) | -18.1 | 12.3% | 6.4% | -10.2% | ? | ?
COc1ccc(CNC(=O)c2cc(S(=O)(=O)N3CCOCC3)cn2C)cc1 | -14.0 | -2.6% | 0.3% | -0.2% | -23.4% | 1.7%
O=c1c(S(=O)(=O)c2ccccc2)cn(Cc2ccccc2)c2cc(N3CCCC3)c(F)cc12 | . | . | . | . | -5.0% | 0.1%
Cc1cnc(NC(=O)c2cc3c(C)nn(-c4ccccc4)c3s2)s1 | 17.5 | -13.0% | ? | -0.2% | ? | ?
SMILES | IL1B secr inh | MCF10A rereplic | SW480 rereplic | Chronic BCR inh | TDP1 cell CPT | DT40 TDP1 no CPT
COc1ccc(CCNc2nc(-c3ccc(O)cc3)cs2)cc1OC | -62.1* | ? | -19.9% | ? | 16.4µM* | 16.4µM*
CN(C(=O)CO)c1c(I)c(C(=O)NCC(O)CO)c(I)c(C(=O)NCC(O)CO)c1I (configuration not stated) | . | . | . | . | 1.3% | -3.9%
Cc1ccc(-c2cn(-c3ccc(OC(F)F)cc3)c3[n+]2CCCCC3)cc1 | -81.3* | 5.1% | -1.1% | ? | 0.651µM* | 1.03µM*
CCCCOC(=O)c1c(C)oc2c1cc(NS(=O)(=O)c1cc(OC)ccc1OC)c1ccccc12 | . | . | . | . | ? | 20.6µM*
COc1cc(/C=N/N=C2/SCC(=O)N2c2ccc(O)cc2)ccc1O | 34.9 | ? | ? | ? | 9.2µM* | 20.6µM*
COc1cccc(CN2CCC(C(=O)NC(C)c3cccc4ccccc34)CC2)c1 (configuration not stated) | ? | . | . | . | 23.1µM* | 16.4µM*
O=C(N/N=C/c1ccncc1)c1cccc(NC(=O)c2ccc(Cl)cc2)c1 | 29.0 | -3.0% | -4.4% | 0.7% | -6.1% | 0.9%
CCCCCOc1ccc(NC(=O)C(=O)NCCCn2ccnc2)cc1 | 21.8 | ? | 6.2% | 8.9% | ? | 18.4µM*
Cc1sc2ncn(CC(=O)NCC(=O)N3CCN(c4ccc(F)cc4)CC3)c(=O)c2c1C | 9.6 | 11.8% | 2.7% | 0.5% | -15.6% | -29.8%
O=C(c1cc2cc3ccc(Cl)cc3nc2o1)N1CCN(Cc2ccc3c(c2)OCO3)CC1 | -3.7 | -0.3% | -5.5% | . | -4.2% | -20.9%
CC(=O)/C(N=Nc1ccc(C(=O)O)cc1[N+](=O)[O-])=C(\C)O | -5.9 | 5.8% | -21.8% | -9.9% | -1.2% | 10.6%
CN(c1ncnc2onc(-c3cccc(Cl)c3)c12)C1CCCCC1 | . | . | . | . | ? | 23.1µM*
COc1ccccc1N(C)C(=O)c1cc(S(=O)(=O)N2CCCC2)cn1C | 1.5 | -2.1% | -0.7% | 1.3% | 0.5% | -9.1%
c1ccc(-c2cc3c(N4CCCC4)ncnc3s2)cc1 | -3.3 | 10.9% | -3.0% | -0.1% | ? | 20.6µM*
